Shown are actives, neighbours in structure and some others; about 18% of the full set was active somewhere.
Six1-Eya2 blk: inhibitors of human Six1/Eya2 interaction; AlphaScreen GST-Six1/His-Eya2 binding, biochemical; hits give low values; activity change, % (no concentration beside the values); 360,000 compounds, 0.56% hits; AID 651725; in the data active means activity change below about -65%; inconclusive means mostly about -30% to -63%
Target sequence (O00167 whole entry, looked up): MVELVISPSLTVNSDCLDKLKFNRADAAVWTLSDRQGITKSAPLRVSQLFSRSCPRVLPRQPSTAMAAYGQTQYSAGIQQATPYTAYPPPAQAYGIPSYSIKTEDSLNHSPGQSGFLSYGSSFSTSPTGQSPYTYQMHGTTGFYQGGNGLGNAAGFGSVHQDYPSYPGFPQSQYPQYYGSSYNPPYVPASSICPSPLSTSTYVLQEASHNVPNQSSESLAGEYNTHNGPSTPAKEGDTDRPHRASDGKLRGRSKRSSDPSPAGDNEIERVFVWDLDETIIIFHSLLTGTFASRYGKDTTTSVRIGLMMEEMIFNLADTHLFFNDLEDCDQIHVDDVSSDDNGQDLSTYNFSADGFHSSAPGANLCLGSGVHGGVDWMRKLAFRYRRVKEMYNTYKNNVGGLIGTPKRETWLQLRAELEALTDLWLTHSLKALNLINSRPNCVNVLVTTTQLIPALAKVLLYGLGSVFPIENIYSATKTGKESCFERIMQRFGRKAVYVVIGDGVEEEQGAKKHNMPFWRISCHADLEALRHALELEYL
Target sequence (Q15475 whole entry, looked up): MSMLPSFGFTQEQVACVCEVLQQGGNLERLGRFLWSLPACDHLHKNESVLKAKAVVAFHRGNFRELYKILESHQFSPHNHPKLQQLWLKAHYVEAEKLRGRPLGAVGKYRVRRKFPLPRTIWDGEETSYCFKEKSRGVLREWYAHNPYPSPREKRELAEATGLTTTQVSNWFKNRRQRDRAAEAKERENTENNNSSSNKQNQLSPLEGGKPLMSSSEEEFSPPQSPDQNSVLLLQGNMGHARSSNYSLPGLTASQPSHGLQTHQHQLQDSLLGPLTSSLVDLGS
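Compounds are tested against tagged Six1 and Eya2 proteins bridged by glutathione donor and nickel acceptor beads; after a one-hour incubation at 37 °C without light, AlphaScreen emission is recorded.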
TDP1 cell CPT: growth inhibition of DT40 Tdp1-/-;hTDP1 cells with camptothecin (screen for TDP1 inhibitors); 420,000 compounds, 12% hits; chicken DT40 Tdp1-/-;hTDP1 cells + 20 nM CPT, ATP luminescence, 48 h; Potency, µM (highest dose often 46.2 µM), for inactives: at the top dose activity change, negative = growth inhibition, actives largely listed as inhibitors; AID 686979; further: potency means the concentration at half of the fitted maximal effect; nearly all actives have a fitted effect of over 55% in size
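Cell growth measured by CellTiter-Glo luminescence after a minimum 48 h, 37 C compound exposure with 20 nM CPT in Tdp1-knockout DT40 cells stably expressing hTDP1, seeded 400/well; qHTS titration format.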
TDP1 block: TDP1 (human) enzyme inhibition | Q9NUW8 | 350,000 compounds, 0.28% hits | recombinant TDP1, AlphaScreen DNA substrate cleavage | Potency, µM (top dose mostly 130 µM), for inactives: at the highest dose activity change, negative = inhibition, usual class: inhibitors | AID 485290; further: potency means the concentration at half of the fitted maximal effect; nearly all actives have a fitted effect of over 40% in size
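Here, a 5' biotin and 3' phosphotyrosine-FITC DNA oligonucleotide reports Tdp1 activity: intact substrate bridges AlphaScreen beads, while cleavage leaves a 3' phosphate and drops signal. All incubations at room temperature.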
TDP1 cell noCPT: qHTS for Inhibitors of human tyrosyl-DNA phosphodiesterase 1 (TDP1): qHTS in cells in absence of CPT; 420,000 compounds, 15% hits; Potency, µM (titrated, usually from 46.2 µM), without a hit: top-dose activity change, negative = growth inhibition, hits mostly inhibitors; DT40 Tdp1-/- hTDP1 cells, no CPT, ATP luminescence, 48 h; further: potency means the concentration at half of the fitted maximal effect; nearly all actives have a fitted effect of over 55% in size
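Cells were dispensed at 400 per well, compounds added by pin tool, plates incubated ≥48 hr at 37 °C, then CellTiter-Glo added for 30 min at room temperature before luminescence reading. Line: DT40 Tdp1-/- complemented with hTDP1; camptothecin omitted.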
CtBP-E1A inh: blocks the CtBP interaction with E1A | AlphaScreen GST-E1A/His-CtBP binding, 1536-well; hits give low values | activity change, % (concentration not given with the values) | 340,000 compounds, 0.49% hits; in the data active means activity change below about -65%; inconclusive means mostly about -30% to -63%
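Protein mix (5X: 125 nM each GST-E1A, His-CtBP) was incubated with pinned compound 2 h at 37 deg C in dark, in 50 mM Tris pH 8.0 buffer with 300 mM NaCl. Glutathione donor and nickel acceptor beads followed; AlphaScreen signal read after 1 h.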
IL-1B inflam inh: blocks inflammasome-driven IL-1 beta release. THP-1 LPS/ATP IL-1B secretion, AlphaLISA, 16 h; hits give low values. activity change, % at 57.5 µM. AID 743279. 360,000 compounds, 4.7% hits; in the data active means activity change below about -50%; inconclusive means mostly about -30% to -49%
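THP-1 cells pretreated 1 hr with compounds (up to 57.5 uM final), then stimulated with LPS (250 ng/mL final) plus ATP (1.25 mM final); secreted IL-1B measured by AlphaLISA after 16 hr, decreased signal indicating inhibition.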
Active calls of the source: *; ? = inconclusive; . = no result given; [ ] = remark or other dose. Unless noted, the call rests on the fitted dose curve; in most records, active means well fitted curve in the direction sought with a large enough effect; inconclusive means small, poorly fitted or top-dose-only effect, or another doubt; inactive means no such curve, though single readings can be large; an effect the other way counts as inactive or inconclusive. On the % scale 0 is the no-effect control and ±100 the full control effect.

SMILES | Six1-Eya2 blk | TDP1 cell CPT | TDP1 block | TDP1 cell noCPT | CtBP-E1A inh | IL-1B inflam inh
Cc1ccc(-n2c(C)cc(C(=O)OCC(=O)N3CCOCC3)c2C)cc1 | -14.5 | -4.2% | 5.4% | -11.6% | 1.9 | -0.5
Cc1ccccc1CSc1cn(CCNC(=O)c2cccs2)c2ccccc12 | . | 23.1µM* | 3.2% | ? | . | .
N#CC1C(=O)c2ccccc2C1c1ccccc1 (stereo unspecified) | -3.8 | ? | . | ? | 19.5 | -103.7*
CC1(O)CC(c2ccc(Cl)cc2)=NN1C(=O)c1ccc([N+](=O)[O-])cc1 (stereo unspecified) | -19.1 | 20.6µM* | -5.1% | 18.4µM* | . | -88.5*
O=C(CN1C(=O)NC2(CCCCC2)C1=O)Nc1cccc(Cl)c1Cl | -2.1 | -23.4% | 1.2% | ? | . | 5.0
CCOC(=O)c1c(C)nc2sc3c(c2c1-c1ccc(OC)cc1)NC(c1ccc(OC)cc1)NC3=O (stereo unspecified) | 17.2 | ? | 1.9% | 13µM* | 0.9 | 8.6
Cc1ccc(NC(=O)Cn2c(=O)n(Cc3ccccc3)c(=O)c3sc4ccccc4c32)cc1 | . | 5.8µM* | 1.3% | 5.8µM* | . | .
CCc1sc(Nc2cccc(Cl)c2)nc1-c1cc2cccc(OC)c2oc1=O | . | ? | -2.5% | 16.4µM* | . | .
Cc1cc(C)c(S(=O)(=O)NCCc2ccncc2)c(C)c1 | 12.3 | -1.5% | . | -4.0% | 0.6 | 6.7
Cc1ccc(OCc2nc(C#N)c(NCCc3ccccc3)o2)cc1 | . | ? | 5.3% | ? | . | .
Cc1ccc(SC(=O)COc2ccccc2C)cc1 | -6.9 | 13µM* | -7.6% | ? | -3.7 | -29.7
CCOC(=O)C1=C(C)N=c2s/c(=C\c3cccc(OCC(=O)O)c3)c(=O)n2C1c1ccccc1OC (stereo unspecified) | 8.9 | -21.6% | . | -9.2% | 0.0 | 1.2
Cc1cc(C(=O)CSc2ncn[nH]2)c(C)n1-c1cccc(S(=O)(=O)N2CCOCC2)c1 | -4.9 | ? | 1.1% | 18.4µM* | -2.2 | -17.2
CCC(C)N1C(=O)S/C(=C/c2ccc(N3CCOCC3)cc2C)C1=O (stereo unspecified) | 1.9 | 20.6µM* | 3.8% | 23.1µM* | 12.1 | 0.0
CC1(C(=O)N2CCN(Cc3ccccc3Cl)CC2)CC1(Cl)Cl (stereo unspecified) | -1.4 | -3.7% | 6.1% | -25.2% | . | -8.6
Cc1cc(C)n(CCC(=O)N/N=C/c2ccc(O)cc2O)n1 | -85.9* | ? | 4.2% | 23.1µM* | -69.3* | 98.1
CC(=O)C1=C(O)C(=CC=Cc2ccccc2)OC1=O | -4.3 | ? | . | 16.4µM* | -5.7 | -1.8
CCCCN(C=O)c1c(CC)nc2c(OCCOc3ccc(F)cc3)cccn12 | -3.3 | ? | . | 16.4µM* | 0.0 | -7.6
CN(Cc1ccc(OC(F)F)cc1)C(=O)c1cccc(S(=O)(=O)N2CCN(c3ccccc3)CC2)c1 | -5.7 | 14.6µM* | . | 2.91µM* | -12.2 | -62.4*
Cc1cc(C(=O)CCl)c(C)n1-c1cccc(S(=O)(=O)N2CCOCC2)c1 | -68.5* | 1.3µM* | 5.3% | 2.31µM* | -91.4* | -102.3*
O=C(O)CSc1nc2ccccc2c(=O)[nH]1 | 3.4 | -1.1% | 3.4% | 0.1% | 12.3 | -5.0
COc1ccccc1NC(=O)CCNS(=O)(=O)c1ccc2c(c1)CCN2C(=O)C1CC1 | . | ? | 2.2% | ? | . | .
N#C/C(=C/c1ccc(N2CCCCC2)o1)C(=O)Nc1ccc(Cl)cc1 | 2.9 | ? | 0.0% | ? | 7.2 | -13.5
C=CC[C@H](CC(=O)N(CCO)Cc1ccccc1)C(=O)N[C@@H](COC(=O)[C@@H](CC=C)Cc1ccc(F)cc1)Cc1c[nH]c2ccccc12 | -27.1 | 16.4µM* | 2.9% | 23.1µM* | -26.6 | ?
COc1ccc(NC(=O)CSc2ncc3c(n2)-c2cc(Cl)ccc2N(Cc2ccccc2F)S3(=O)=O)cc1 | . | ? | 2.6% | ? | . | .
SMILES | Six1-Eya2 blk | TDP1 cell CPT | TDP1 block | TDP1 cell noCPT | CtBP-E1A inh | IL-1B inflam inh
CCN(CC)c1ncnc2c1ncn2[C@H]1CN(Cc2ccc(Cl)cc2)C[C@@H](CO)O1 | 1.2 | 29.1µM* | . | 16.4µM* | -5.8 | -2.4
CCc1cccc(C)c1NC(=O)CN1C(=O)C2(SCC(=O)N2c2cc(C)cc(C)c2)c2ccccc21 (stereo unspecified) | . | 18.4µM* | 1.1% | 16.4µM* | . | .
FC(F)(F)c1cnc(NNC(=S)Nc2ccccc2Cl)c(Cl)c1 | -20.5 | ? | 8.2% | 18.4µM* | -19.3 | -51.8*
O=C(CCCN1C(=O)/C(=C/c2ccccc2)SC1=S)Nc1ccc(C(=O)O)c(O)c1 | -10.8 | 5.6% | 8.2% | -17.3% | -16.9 | 10.0
CCN(c1ccccc1)S(=O)(=O)c1ccc(C(=O)NCC(c2cccs2)N(C)C)cc1 (stereo unspecified) | -17.0 | -12.0% | 1.2% | ? | -18.7 | 22.8
Cc1ccccc1CC(=O)Nc1cc(C(C)(C)C)on1 | 0.9 | 9.2% | . | -27.3% | 6.3 | 8.2
CN(C)CCCn1c(=S)[nH]c2sc3c(c2c1=O)CCCC3 | -20.6 | -14.6% | -3.3%[0.0935 µM] | -18.7% | 3.4 | ?
CC(Nc1ccc(S(=O)(=O)N2CCN(C)CC2)cc1[N+](=O)[O-])c1ccccc1 (stereo unspecified) | -25.6 | 16.4µM* | 0.6% | 23.1µM* | -16.9 | -13.0
CC1CCC(C(O)(C(=O)O)C2CCCCC2)CC1C (stereo unspecified) | 8.9 | 0.1% | . | -3.9% | -2.5 | 24.7
COCc1nnc(NC(=O)c2cc(OC)c(OC)c(OC)c2)s1 | . | 2.0% | . | -7.3% | . | .
CCOc1ccccc1N1CCN(CC(=O)c2c(N)n(C)c(=O)n(C)c2=O)CC1 | -0.2 | -21.5% | -5.9% | ? | -0.3 | 8.3
Cc1cccc(NC(=O)Nc2cccc3ccccc23)c1 | 7.1 | -1.1% | 1.5% | 2.4% | 3.6 | -23.2
COc1ccc(Nc2nc(CN3CCOCC3)nc3sc4c(c23)CCC(C)C4)cc1OC (stereo unspecified) | . | . | 5.1% | . | . | .
COc1ccccc1NC(=O)Cn1cc(C(=O)c2ccncc2)c(=O)c2cc(C)ccc21 | . | -7.4% | -3.0% | -18.6% | . | .
O=C(NCC(c1ccco1)N1CCc2ccccc2C1)C(=O)Nc1cc(F)ccc1F (stereo unspecified) | -9.2 | -28.6% | . | ? | -1.0 | 4.9
CN1CCC(N(C)S(=O)(=O)c2ccc(NC(=O)COc3ccc(Br)cc3Cl)cc2)CC1 | -17.7 | 25.9µM* | . | 16.4µM* | -5.8 | -62.7*
COc1ccc(-c2cc(=O)c3ccccc3s2)cc1 | -1.8 | ? | 6.1% | ? | 7.5 | -59.5*
COc1ccc(OCCSc2nc3ccccc3c(=O)[nH]2)cc1 | -8.8 | ? | 5.2% | ? | -7.4 | -1.6
COc1ccccc1C1C(C(C)=O)=C(C)N=c2s/c(=C\c3cc(OC)c(OC)c(OC)c3)c(=O)n21 (stereo unspecified) | -1.2 | 16.4µM* | 2.4% | 20.6µM* | -3.0 | 9.4
